Each structure is given as a SMILES string. Records with an inconclusive call do not appear. Where a call stands in place of a potency, no number is given. Active and inactive are the calls of the source. Unless noted, the call rests on the fitted dose curve.

In the first assay the target is Estrogen receptor (Homo sapiens) (UniProt P03372). Nature of the assay: qHTS assay to identify small molecule antagonists of the estrogen receptor alpha (ER-alpha) signaling pathway (AID 743069; active means well fitted curve in the direction sought with a large enough effect in the signal ratio in the repeat runs, not every such curve was filed as active; the % refers to the signal ratio). Particulars: HEK293 ER-alpha-UAS-bla, beta-lactamase ratio, antagonist mode; series mostly up to 69.4 µM. In a few lines: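 Estradiol-stimulated ER-alpha-UAS-bla HEK293 cells, 18 hr compound exposure at 37C. LiveBLAzer B/G substrate, 2 hr RT, fluorescence read.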
Sequence of Estrogen receptor (Homo sapiens) (P03372 whole entry, looked up): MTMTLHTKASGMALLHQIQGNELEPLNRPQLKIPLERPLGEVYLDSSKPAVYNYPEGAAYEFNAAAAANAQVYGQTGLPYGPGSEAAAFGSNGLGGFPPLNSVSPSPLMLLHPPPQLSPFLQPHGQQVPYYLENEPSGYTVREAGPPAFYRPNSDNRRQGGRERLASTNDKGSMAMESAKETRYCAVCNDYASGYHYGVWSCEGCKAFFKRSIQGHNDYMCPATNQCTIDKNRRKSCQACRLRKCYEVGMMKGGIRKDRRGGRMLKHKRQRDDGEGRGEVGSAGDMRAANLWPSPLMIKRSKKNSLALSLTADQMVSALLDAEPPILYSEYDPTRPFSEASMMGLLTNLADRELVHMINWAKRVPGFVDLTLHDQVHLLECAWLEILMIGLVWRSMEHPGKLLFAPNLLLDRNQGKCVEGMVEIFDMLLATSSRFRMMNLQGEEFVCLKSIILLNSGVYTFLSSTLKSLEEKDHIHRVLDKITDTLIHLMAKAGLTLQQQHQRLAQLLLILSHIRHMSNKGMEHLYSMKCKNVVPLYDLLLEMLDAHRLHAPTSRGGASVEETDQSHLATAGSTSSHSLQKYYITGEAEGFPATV
Background: qHTS replaces the single test concentration by a dilution series.
With `O=C1OCCN1/N=C/c1ccc([N+](=O)[O-])o1`, the Potency result was “inactive”.
Still for that read-out and setting: with `O=C(Nc1ccccc1)Nc1ccccc1` the entry was “inactive”; with `CC(CCc1ccc2c(c1)OCO2)NN` (configuration not stated), “inactive”.
For the compound `CCCCCC=CCC=CCCCCCCCC(=O)OCC`, the Potency result is “inactive”.
On to `CCCOc1ccc(S(=O)(=O)N2CCN(CC)CC2)cc1-c1nc2c(CC)n(Cc3ccccn3)nc2c(=O)[nH]1`, for which the Potency result was “inactive”.
With `CC(=O)Nc1ccc(N)cc1`, the Potency result was “inactive”.
As to `c1ccc(COCc2ccccc2)cc1`, the Potency entry was “inactive”.
The same measure, in the same setting: with `CC1(C)O[C@@H]2C[C@H]3[C@@H]4CCC5=CC(=O)C=C[C@]5(C)[C@H]4[C@@H](O)C[C@]3(C)[C@]2(C(=O)CO)O1` the entry was “inactive”.
Turning to `ON(Cc1ccccc1)Cc1ccccc1`, the Potency result was “inactive”.
As for `CC(=O)OCC(=O)[C@H]1CC[C@H]2[C@@H]3CCC4=CC(=O)CC[C@]4(C)[C@H]3CC[C@]12C`, the Potency entry is “inactive”.
Turning to `CCCCCCCCCCCC[N+](C)(C)CCCS(=O)(=O)[O-]`, the Potency entry was “inactive”.
Take `CC(N)CN` (configuration not stated): the Potency entry was “inactive”.
Take `CCCCOC(=O)CCS`: the Potency entry is “inactive”.
On to `O=C(O)C(Cc1cc(I)c(O)c(I)c1)c1ccccc1` (configuration not stated), for which the Potency entry was “inactive”.

Tested on in a further assay: not listed separately
Nature of the assay: qHTS assay to identify small molecule antagonists of the estrogen receptor alpha (ER-alpha) signaling pathway - cell viability counter screen (AID 743074).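 Further: HEK293 cells carrying ER-alpha-UAS-bla reporter stimulated with 17beta-estradiol; nearly all actives have a fitted effect of over 45% in size.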 Further: potency means the concentration at half of the fitted maximal effect. The following applies: ERalpha-bla HEK293 viability, CellTiter-Glo luminescence, 18 h; series mostly up to 69.4 µM.
Consider `O=C1OCCN1/N=C/c1ccc([N+](=O)[O-])o1`, for which the Potency entry was “inactive”.
For `CC(=N\O)/C(C)=N/O`, the Potency result is “inactive”.
In the case of `O=C(CS)OCCOC(=O)CS`, the Potency result was “inactive”.
For the compound `Cc1ccccc1N1C(=O)c2cc(S(N)(=O)=O)c(Cl)cc2NC1C` (configuration not stated), the Potency entry is “inactive”.
On the same count and under the same terms, the result for `O=C(Nc1ccccc1)Nc1ccccc1` reads “inactive”; that for `CCCCCC=CCC=CCCCCCCCC(=O)OCC`, “inactive”.
On the same count and under the same terms, the result for `CC1=NN(c2ccc(C(=O)O)cc2)C(=O)C1` reads “inactive”.
As for `O=C(O)c1snc(Cl)c1Cl`, the Potency result is “inactive”.
The same measure, in the same setting: the result for `O=C(N/N=C/c1ccc([N+](=O)[O-])o1)c1ccc(O)cc1` reads “inactive”; that for `C[N+]1(C)CCC(=C(c2ccccc2)c2ccccc2)CC1`, “inactive”; that for `CCCOc1ccc(S(=O)(=O)N2CCN(CC)CC2)cc1-c1nc2c(CC)n(Cc3ccccn3)nc2c(=O)[nH]1`, “inactive”.
As for `Nc1ccc(C(=O)OCCCOC(=O)c2ccc(N)cc2)cc1`, the Potency entry was “inactive”.
`CC(=O)Nc1ccc(N)cc1`: the Potency result is “inactive”.
Take `C=CC(=C)CCCC(C)(C)OC(C)=O`: the Potency entry is “inactive”.
`C[C@@H]1C[C@H]2[C@@H]3CCC4=CC(=O)C=C[C@]4(C)[C@@]3(F)[C@@H](O)C[C@]2(C)[C@@]1(O)C(=O)CO`: the Potency entry is “inactive”.
On the same count and under the same terms, the result for `c1ccc(COCc2ccccc2)cc1` reads “inactive”; that for `CC1(C)O[C@@H]2C[C@H]3[C@@H]4CCC5=CC(=O)C=C[C@]5(C)[C@H]4[C@@H](O)C[C@]3(C)[C@]2(C(=O)CO)O1`, “inactive”; that for `Cc1ccc(S(=O)(=O)NC2CCCCC2)cc1`, “inactive”.
`ON(Cc1ccccc1)Cc1ccccc1`: the Potency result was “inactive”.
With `CC(=O)OCC(=O)[C@H]1CC[C@H]2[C@@H]3CCC4=CC(=O)CC[C@]4(C)[C@H]3CC[C@]12C`, the Potency result is “inactive”.
Turning to `CCCCCCCCCCCC[N+](C)(C)CCCS(=O)(=O)[O-]`, the Potency was 49.6 µM (active).
Regarding `COCCOC`, the Potency entry was “inactive”.
For `CC(C)(C)C(=O)O`, the Potency result was “inactive”.
`Fc1c(F)c(F)c(Br)c(F)c1F`: the Potency result was “inactive”.
On to `CCC(C)=O`, for which the Potency entry is “inactive”.
`CC1CC(=O)NN=C1c1ccc(NCC(C)(C)NCC(O)COc2cc(Cl)ccc2C#N)cc1` (configuration not stated): the Potency result was “inactive”.
Regarding `CC(N)CN` (configuration not stated), the Potency entry was “inactive”.
For `CCCCOC(=O)CCS`, the Potency result is “inactive”.
In the case of `CC[C@@H]([C@H](C)O)n1ncn(-c2ccc(N3CCN(c4ccc(OC[C@@H]5CO[C@@](Cn6cncn6)(c6ccc(F)cc6F)C5)cc4)CC3)cc2)c1=O`, the Potency entry is “inactive”.
As to `Cc1cc(S(=O)(=O)O)ccc1N=Nc1c(O)ccc2ccccc12`, the Potency result is “inactive”.
Take `O=C(O)C(Cc1cc(I)c(O)c(I)c1)c1ccccc1` (configuration not stated): the Potency entry is “inactive”.
Regarding `Fc1ccccc1[C@@H](F)COC1CCC(Nc2ncnc3[nH]ncc23)CC1` (some centres not stated), the Potency entry was “inactive”.
In the case of `CCCCC(=O)O[C@]1(C(=O)CO)CC[C@H]2[C@@H]3CCC4=CC(=O)CC[C@]4(C)[C@H]3[C@@H](O)C[C@@]21C`, the Potency entry was “inactive”.

(Values after PubChem BioAssay (Tox21).)
